# Experimental data taken from PubChem BioAssay AID720606 (Broad Institute, 2013).
# Results filed as inconclusive are left out. Calls of active or inactive are those of the source.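 The calls were made as follows: active = all three timepoint tests show falling viability with half-maximal potency at or below twice the top dose; inconclusive = timepoint tests disagree on the call; inactive = all timepoint tests inactive.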
# Assay: cytotoxicity in LOX IMVI cells – cell-based, Alamar Blue fluorescence, 8/24/48 h, dry powder, HRAS target identification, dose response (AID 720606)
row,Structure (SMILES),outcome
1,CCC(=O)N(c1ccc(OC)c(Cl)c1)C(C(=O)NCCc1ccccc1)c1cccs1 (configuration not stated),inactive
2,Cc1onc(C(=O)N2CCN(C(c3ccncc3)c3ccncc3)CC2)c1[N+](=O)[O-],inactive
